Measured values taken from PubChem BioAssay.
Calls of active or inactive are those of the source.

What was measured:
[1] = E. coli DRC41 culture turbidity changes, primary screen, E. coli filamentation inducer project, strain DRC41, OD650, 48 h (AID 1152);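 also: E. coli MC1000 strain DRC41 lacking acrAB efflux pump and sulA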; details: E. coli DRC41 (acrAB sulA), higher = more signal, called active from +8 up or from −8 down
[2] = small-molecule binders of probe aLefty1, primary screen, biochemical, small-molecule microarray, 635/667 nm fluorescence (AID 1153); details: higher = more signal;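 also: score merges spot fluorescence with signal-to-noise ratio from the scanned slide images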
[3] = PSAC antagonists in infected red cells, primary screen, cell-based, P. falciparum Indochina, OD700, 1 h (AID 1154); details: P. falciparum Indochina infected RBC osmotic lysis, higher = more signal, called active from +8 up or from −8 down
[4] = PSAC antagonists in infected red cells, primary screen, cell-based, P. falciparum Indochina, OD700, 2 h (AID 1155);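 also: lysis reports solute entry through the parasite surface anion channel PSAC; channel blockers reduce lysis of infected cells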; details: P. falciparum Indochina infected erythrocytes, osmotic lysis OD700; higher = more signal, called active from +8 up or from −8 down
[5] = osmotic lysis modulators in infected erythrocytes, primary screen, PSAC antagonist project, cell-based, P. falciparum Indochina, OD700, 3 h (AID 1156); details: higher = more signal, called active from +8 up or from −8 down
[6] = PSAC antagonists in infected red cells, primary screen, cell-based, P. falciparum Indochina, OD700, 18 h (AID 1157); details: P. falciparum Indochina infected erythrocytes, osmotic lysis OD700, 18 h; higher = more signal, called active from +8 up or from −8 down
[7] = modulators of S6 phosphorylation in cells, primary screen, cell-based, A549, cytoblot, luminescence, serum-stimulated (AID 1158); details: A549 phospho-S6 cytoblot, 5 h, higher = more signal;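 also: serum-stimulated A549 lung adenocarcinoma cells; signal is phosphorylated S6 detected by cytoblot immunostaining with HRP secondary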
[8] = target: NADPH oxidase 2 (Homo sapiens) (UniProt P04839); experiment: NOX2-dependent H2O2 signal modulators, primary screen, NOX inhibitor project, cell-based, HEK293-NOX2, PMA-stimulated, Amplex Red fluorescence (AID 1159); details: 45 min, higher = more signal, called active from +8 up or from −8 down; also: test concentration not given here
NADPH oxidase 2 (Homo sapiens), sequence (P04839 whole entry, looked up): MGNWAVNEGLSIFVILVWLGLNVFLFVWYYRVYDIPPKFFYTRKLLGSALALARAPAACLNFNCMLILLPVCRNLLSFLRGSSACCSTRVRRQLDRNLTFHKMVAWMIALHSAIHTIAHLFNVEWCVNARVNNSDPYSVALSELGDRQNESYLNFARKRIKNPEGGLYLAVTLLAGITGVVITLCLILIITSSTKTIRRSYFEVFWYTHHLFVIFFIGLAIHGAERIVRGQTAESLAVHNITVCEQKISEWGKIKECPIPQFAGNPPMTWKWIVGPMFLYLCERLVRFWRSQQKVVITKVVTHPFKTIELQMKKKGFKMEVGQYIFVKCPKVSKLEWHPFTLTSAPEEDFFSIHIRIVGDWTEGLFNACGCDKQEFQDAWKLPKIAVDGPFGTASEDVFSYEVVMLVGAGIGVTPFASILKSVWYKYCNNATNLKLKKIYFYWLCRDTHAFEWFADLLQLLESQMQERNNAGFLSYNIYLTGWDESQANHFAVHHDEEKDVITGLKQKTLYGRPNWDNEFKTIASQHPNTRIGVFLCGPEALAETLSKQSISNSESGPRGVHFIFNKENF

[9] = target: NADPH oxidase 4 (Homo sapiens) (UniProt Q9NPH5); experiment: NOX4-dependent H2O2 signal modulators, primary screen, NOX inhibitor project, cell-based, HEK293-NOX4, tetracycline-induced, Amplex Red fluorescence (AID 1160); details: 45 min, higher = more signal, called active from +8 up or from −8 down
NADPH oxidase 4 (Homo sapiens), sequence (Q9NPH5 whole entry, looked up): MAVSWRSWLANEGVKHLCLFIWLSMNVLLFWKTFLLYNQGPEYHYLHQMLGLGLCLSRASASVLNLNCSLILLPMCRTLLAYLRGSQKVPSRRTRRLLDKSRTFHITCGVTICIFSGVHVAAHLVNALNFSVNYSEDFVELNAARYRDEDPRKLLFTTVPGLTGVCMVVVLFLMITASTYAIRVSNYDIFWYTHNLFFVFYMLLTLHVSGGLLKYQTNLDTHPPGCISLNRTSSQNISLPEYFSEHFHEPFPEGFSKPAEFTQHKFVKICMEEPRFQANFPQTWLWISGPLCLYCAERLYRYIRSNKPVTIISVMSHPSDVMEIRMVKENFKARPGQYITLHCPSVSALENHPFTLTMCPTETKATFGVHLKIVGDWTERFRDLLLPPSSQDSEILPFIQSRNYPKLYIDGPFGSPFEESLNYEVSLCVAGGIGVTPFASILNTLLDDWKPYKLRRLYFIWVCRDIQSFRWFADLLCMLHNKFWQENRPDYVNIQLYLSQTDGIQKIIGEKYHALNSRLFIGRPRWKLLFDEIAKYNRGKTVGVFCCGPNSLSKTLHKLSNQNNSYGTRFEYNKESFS

[10] = target: NADPH oxidase 5 (Homo sapiens) (UniProt Q96PH1); experiment: NOX5-dependent H2O2 signal modulators, primary screen, NOX inhibitor project, cell-based, HEK293-NOX5, Amplex Red fluorescence (AID 1161); details: HEK293-NOX5, ionomycin, 45 min, higher = more signal
NADPH oxidase 5 (Homo sapiens), sequence (Q96PH1 whole entry, looked up): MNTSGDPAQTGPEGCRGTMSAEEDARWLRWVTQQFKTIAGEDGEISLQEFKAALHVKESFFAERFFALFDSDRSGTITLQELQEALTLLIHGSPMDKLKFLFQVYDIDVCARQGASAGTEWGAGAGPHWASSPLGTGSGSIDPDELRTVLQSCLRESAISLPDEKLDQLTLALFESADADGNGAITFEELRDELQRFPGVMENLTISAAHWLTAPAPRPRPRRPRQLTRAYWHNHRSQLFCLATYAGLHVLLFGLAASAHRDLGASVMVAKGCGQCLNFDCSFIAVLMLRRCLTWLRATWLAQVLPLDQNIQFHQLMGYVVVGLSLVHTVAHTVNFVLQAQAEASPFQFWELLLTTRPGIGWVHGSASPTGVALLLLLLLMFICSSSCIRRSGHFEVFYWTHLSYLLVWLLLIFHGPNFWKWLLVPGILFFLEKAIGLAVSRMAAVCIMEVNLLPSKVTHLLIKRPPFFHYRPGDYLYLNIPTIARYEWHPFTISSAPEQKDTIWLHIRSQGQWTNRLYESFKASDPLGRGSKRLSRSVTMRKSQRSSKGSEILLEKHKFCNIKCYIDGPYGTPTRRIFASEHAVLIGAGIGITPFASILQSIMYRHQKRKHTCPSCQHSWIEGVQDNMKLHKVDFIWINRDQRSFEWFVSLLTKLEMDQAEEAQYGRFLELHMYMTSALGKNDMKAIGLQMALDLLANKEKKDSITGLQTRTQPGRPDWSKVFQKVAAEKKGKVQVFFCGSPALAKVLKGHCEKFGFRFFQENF

[11] = A549 cell viability effects, profiling panel, calcein-AM fluorescence, 48 h, basal (AID 1162); details: higher = more signal; also: test concentration not given here
[12] = adipocyte viability effects, profiling panel, cell-based, 3T3-L1 adipocytes, calcein-AM fluorescence, 48 h, basal (AID 1163); details: 3T3-L1 adipocytes viability, higher = more signal; also: test concentration not given here
[13] = HepG2 cell viability effects, profiling panel, calcein-AM fluorescence, 48 h, basal (AID 1164); details: higher = more signal; also: test concentration not given here
[14] = MM1S cell viability effects, profiling panel, calcein-AM fluorescence, 48 h, basal (AID 1165); details: higher = more signal;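 also: viability of MM1S multiple myeloma cells under basal unstimulated conditions; test concentration not given here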
[15] = basal RPMI8226 viability, no added stimulus, profiling panel, cell-based, calcein-AM fluorescence, 48 h, PK04 Diversity Set (AID 1166); details: RPMI8226 myeloma viability, higher = more signal;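 also: cells grown under basal conditions without added stimulus; test concentration not given here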
[16] = basal HepG2 mitochondrial membrane potential changes, profiling panel, cell-based, JC-1 fluorescence, 24 h, 100 nL compound (AID 1167); details: higher = more signal; also: test concentration not given here
[17] = basal 3T3-L1 adipocyte mitochondrial potential changes, profiling panel, cell-based, JC-1 fluorescence, 3T3-L1 adipocytes, 24 h, 100 nL compound (AID 1168); details: JC-1 mitochondrial fluorescence, higher = more signal, called active from +8 up or from −8 down; also: test concentration not given here
[18] = basal RPMI8226 mitochondrial membrane potential changes, profiling panel, cell-based, JC-1 fluorescence, 24 h, 100 nL compound (AID 1169); details: RPMI8226 myeloma, JC-1 mitochondrial potential fluorescence, higher = more signal; also: test concentration not given here
[19] = basal MM1S mitochondrial membrane potential changes, profiling panel, cell-based, JC-1 fluorescence, 24 h, 100 nL compound (AID 1170); details: higher = more signal; also: test concentration not given here
[20] = A549 lung cancer cell viability effects, profiling panel, resazurin fluorescence, 24 h, PK04 Diversity Set (AID 1171); details: higher = more signal, called active from +8 up or from −8 down; also: test concentration not given here

Row | Compound | z-score [1] | composite z-score [2] | z-score [3] | z-score [4] | z-score [5] | z-score [6] | z-score [7] | z-score [8] | z-score [9] | z-score [10] | z-score [11] | z-score [12] | z-score [13] | z-score [14] | z-score [15] | z-score [16] | z-score [17] | z-score [18] | z-score [19] | z-score [20]
1 | C=CCC(OC(C)=O)[C@@H]1[C@@H](N(Cc2ccc(-c3cccc(C(F)(F)F)c3)o2)C(=O)c2ccc(C)cc2)c2cc(OCCCO)ccc2N1C(=O)Cc1ccc2ccccc2c1 (stereo not given in full) | 1.93 (inactive) | -0.0035 | 1.05 (inactive) | 0.172 (inactive) | -0.305 (inactive) | 0.825 (inactive) | 0.533 | -0.439 (inactive) | 1.04 (inactive) | 1.51 | 0.474 | 0.9 | 0.544 | -0.886 | 0.707 | 2.75 | 0.417 (inactive) | 1.01 | -0.554 | 0.379 (inactive)
2 | COC(=O)[C@@]1(Cc2ccc(F)cc2)[C@H]2c3cc(C(=O)N4CCCC4)n(Cc4ccc(S(C)(=O)=O)cc4)c3C[C@H]2CN1C(=O)c1ccccc1 | -1.75 (inactive) | 1.24 | 2.29 (inactive) | 0.675 (inactive) | 0.775 (inactive) | 0.643 (inactive) | -0.339 | 0.949 (inactive) | -0.138 (inactive) | -0.744 | 0.0676 | 0.582 | -0.035 | -1.23 | -1.35 | 2.11 | -1.3 (inactive) | 0.611 | -0.583 | 0.039 (inactive)
3 | COC(=O)[C@@]1(Cc2ccccc2)N=C(c2ccc(OCCCO)cc2)O[C@H]1c1ccccc1 | 0.792 (inactive) | 0.236 | 23.4 (active) | 12.2 (active) | 0.737 (inactive) | 1.89 (inactive) | -0.182 | -5.76 (inactive) | -0.904 (inactive) | -3 | -1.98 | 0.598 | -1.69 | -3.6 | -3.94 | -2.02 | 0.294 (inactive) | -1.1 | -0.354 | -2.02 (inactive)
4 | Oc1ccc2cc[n+](Cc3sc4ccccc4c3Cl)cc2c1 | -0.669 (inactive) | 0.248 | 1.52 (inactive) | 0.109 (inactive) | 1.52 (inactive) | 0.352 (inactive) | 0.0138 | -0.121 (inactive) | -1.23 (inactive) | -0.1 | -0.66 | 0.552 | -0.934 | 0.241 | -1.86 | -1.4 | -0.0649 (inactive) | 0.376 | 1.78 | -0.655 (inactive)
5 | CC(C)=CCN[C@H](CO)c1ccccc1 | -0.209 (inactive) | -0.114 | 0.128 (inactive) | -0.916 (inactive) | 0.198 (inactive) | -2.39 (inactive) | 0.983 | -0.763 (inactive) | -0.688 (inactive) | -1.61 | -0.11 | 1.93 | -0.0885 | -1.22 | -1.9 | -0.416 | 0.476 (inactive) | -0.0908 | 0.559 | -0.278 (inactive)
6 | COC(=O)[C@@]1(Cc2ccc(OC)cc2)[C@H]2c3cc(C(=O)N4CCCC4)n(CCN4CNCC4=O)c3C[C@H]2CN1C(=O)c1ccccc1 | -0.82 (inactive) | 1.86 | 2.95 (inactive) | 0.0621 (inactive) | 0.775 (inactive) | 0.838 (inactive) | 0.287 | 0.468 (inactive) | -2.36 (inactive) | -4.44 | -0.215 | 0.0334 | -0.137 | -0.105 | -2.17 | 0.696 | -0.514 (inactive) | -0.429 | -0.162 | -0.936 (inactive)
7 | OCCCC1=CC(c2cccs2)N(Cc2cc3c(cc2Br)OCO3)CC1 (stereo not given) | -1.3 (inactive) | 0.187 | 5.53 (inactive) | 0.887 (inactive) | -0.281 (inactive) | 0.625 (inactive) | -0.684 | -0.283 (inactive) | -0.294 (inactive) | -0.768 | -0.433 | 1.03 | 0.145 | -1.44 | -1.52 | -0.578 | -0.359 (inactive) | -0.707 | -0.145 | -0.178 (inactive)
8 | COCCOC(=O)N1C(=O)[C@@]2(c3cc(C#CCCO)ccc31)[C@H](C(N)=O)[C@H]1C(=O)O[C@H](c3ccccc3)[C@H](c3ccccc3)N1[C@@H]2c1ccc(O)cc1 | -0.903 (inactive) | -0.15 | 2.44 (inactive) | 0.213 (inactive) | -0.458 (inactive) | -0.0317 (inactive) | -0.237 | 0.463 (inactive) | 0.561 (inactive) | 0.728 | -0.272 | 0.24 | -0.05 | 0.0119 | -1.2 | -0.537 | -0.142 (inactive) | -0.105 | 0.0477 | -0.3 (inactive)
9 | CC(=O)n1cc(C(O)C2C=CC3C(=O)N(c4ccccc4)C(=O)C3N2Nc2ccc([N+](=O)[O-])cc2)c2ccccc21 (stereo not given) | -1.2 (inactive) | 0.272 | 17 (active) | 3.57 (inactive) | 1.13 (inactive) | 0.954 (inactive) | -0.75 | -0.808 (inactive) | -2.56 (inactive) | -1.91 | -0.456 | -0.479 | -0.439 | -1.53 | -0.315 | -1.75 | -1.2 (inactive) | -0.412 | 0.0885 | -0.375 (inactive)
